# Measurements from PubChem BioAssay AID1159580 (chemical genetic matrix, 2015).
# Hit rate of the full screen: of about 5,500 compounds, about 2,000 (36%) were called active. Another 18% or so got no clear call; they are omitted. The list shows a part of the results. Unmarked numbers belong to inactive results. No stated cut-off is given here; in the data, active means normalized growth mostly below about 0.91 (no sharp cut-off); inconclusive means no clear call, values can overlap the other calls; inactive means mostly above about 0.92.
# Assay: chemical genetic growth profiling, strain panel (AID 1159580);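 further: tested at 20 µM; growth read once vehicle control cultures reached saturation at 30 °C; 1 = growth at the plate median or of vehicle wells; lower values mean less growth of the strain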
# Details: S. cerevisiae deletion strains, growth OD
compound,measurement,setting,value
Fc1cccc(F)c1NC(=S)Nc1cc(C(F)(F)F)cc(C(F)(F)F)c1,normalized growth,"locus YAR019C, strain CDC15, hits give low values",0.979
same,normalized growth,"locus YBL105C, strain PKC1, hits give low values",0.979
same,normalized growth,"locus YBR135W, strain CKS1, hits give low values",0.981
same,normalized growth,"locus YBR136W, strain MEC1, hits give low values",0.982
same,normalized growth,"locus YBR160W, strain CDC28, hits give low values",0.982
same,normalized growth,"locus YDL017W, strain CDC7, hits give low values",0.992
same,normalized growth,"locus YDL028C, strain MPS1, hits give low values",0.975
same,normalized growth,"locus YDL101C, strain DUN1, hits give low values",0.991
same,normalized growth,"locus YDL108W, strain KIN28, hits give low values",0.984
same,normalized growth,"locus YDL132W, strain cdc53, hits give low values",0.979
same,normalized growth,"locus YDL214C, strain PRR2, hits give low values",0.907
same,normalized growth,"locus YDR052C, strain DBF4, hits give low values",0.987
same,normalized growth,"locus YDR054C, strain cdc34, hits give low values",0.978
same,normalized growth,"locus YDR226W, strain ADK1, hits give low values",0.986
same,normalized growth,"locus YDR477W, strain SNF1, hits give low values",0.948
same,normalized growth,"locus YER123W, strain YCK3, hits give low values",0.907
same,normalized growth,"locus YER133W, strain GLC7, hits give low values",0.933
same,normalized growth,"locus YFL009W, strain cdc4, hits give low values",0.976
same,normalized growth,"locus YFL029C, strain CAK1, hits give low values",0.976
same,normalized growth,"locus YFR003C, strain YPI1, hits give low values",0.981
same,normalized growth,"locus YFR019W, strain FAB1, hits give low values",0.98
same,normalized growth,"locus YFR028C, strain CDC14, hits give low values",0.977
same,normalized growth,"locus YGR040W, strain KSS1, hits give low values",0.954
same,normalized growth,"locus YGR052W, strain FMP48, hits give low values",0.933
same,normalized growth,"locus YGR092W, strain DBF2, hits give low values",0.967
same,normalized growth,"locus YHR030C, strain SLT2, hits give low values",0.981
same,normalized growth,"locus YHR079C, strain IRE1, hits give low values",0.85
same,normalized growth,"locus YHR082C, strain KSP1, hits give low values",1.01
same,normalized growth,"locus YHR205W, strain SCH9, hits give low values",0.87
same,normalized growth,"locus YIL147C, strain SLN1, hits give low values",0.981
same,normalized growth,"locus YJL095W, strain BCK1, hits give low values",0.862
same,normalized growth,"locus YJL128C, strain PBS2, hits give low values",0.919
same,normalized growth,"locus YJL157C, strain FAR1, hits give low values",0.923
same,normalized growth,"locus YJR016C, strain ILV3, hits give low values",0.979
same,normalized growth,"locus YJR066W, strain TOR1 (second series), hits give low values",0.931
same,normalized growth,"locus YJR066W, strain TOR1, hits give low values",1.06
same,normalized growth,"locus YKL048C, strain ELM1, hits give low values",0.934
same,normalized growth,"locus YKL067W, strain YNK1, hits give low values",0.931
same,normalized growth,"locus YKL101W, strain HSL1, hits give low values",0.91
same,normalized growth,"locus YKL193C, strain SDS22, hits give low values",0.977
same,normalized growth,"locus YKL203C, strain TOR2, hits give low values",1.02
same,normalized growth,"locus YLR113W, strain HOG1, hits give low values",0.742 (active)
same,normalized growth,"locus YLR133W, strain CKI1, hits give low values",0.948
same,normalized growth,"locus YLR403W, strain SFP1, hits give low values",0.974
same,normalized growth,"locus YML070W, strain DAK1, hits give low values",0.907
same,normalized growth,"locus YMR001C, strain CDC5, hits give low values",0.981
same,normalized growth,"locus YMR205C, strain PFK2 (second series), hits give low values",0.95
same,normalized growth,"locus YMR277W, strain FCP1, hits give low values",0.975
same,normalized growth,"locus YNL006W, strain LST8, hits give low values",0.977
same,normalized growth,"locus YNL020C, strain ARK1, hits give low values",0.932
same,normalized growth,"locus YNL161W, strain CBK1, hits give low values",0.98
same,normalized growth,"locus YNL183C, strain NPR1, hits give low values",0.98
same,normalized growth,"locus YNL207W, strain RIO2, hits give low values",0.985
same,normalized growth,"locus YNL222W, strain SSU72, hits give low values",0.979
same,normalized growth,"locus YNL307C, strain MCK1 (second series), hits give low values",0.918
same,normalized growth,"locus YOL078W, strain AVO1, hits give low values",0.977
same,normalized growth,"locus YOL136C, strain PFK27, hits give low values",0.928
same,normalized growth,"locus YOR061W, strain CKA2, hits give low values",0.953
same,normalized growth,"locus YOR119C, strain RIO1, hits give low values",0.997
same,normalized growth,"locus YOR231W, strain MKK1, hits give low values",0.91
same,normalized growth,"locus YOR329C, strain SCD5, hits give low values",0.986
same,normalized growth,"locus YPL031C, strain PHO85, hits give low values",0.942
same,normalized growth,"locus YPL153C, strain RAD53, hits give low values",0.939
same,normalized growth,"locus YPL204W, strain HRR25, hits give low values",0.936
same,normalized growth,"locus YPL209C, strain IPL1, hits give low values",0.991
same,normalized growth,"locus YPL256C, strain CLN2, hits give low values",0.829 (active)
same,normalized growth,"locus YPR025C, strain CCL1, hits give low values",0.982
same,normalized growth,"locus YPR106W, strain ISR1, hits give low values",0.981
same,normalized growth,"locus YPR111W, strain DBF20, hits give low values",0.972
same,normalized growth,"strain NNK1, hits give low values",0.974
same,normalized growth,"strain TSCII, hits give low values",0.98
